{"source": "PubChem BioAssay", "key": {"[1]": {"molecular_target": "Cell division control protein 42 homolog (Homo sapiens) (UniProt P60953)", "sequence (P60953 whole entry, looked up)": "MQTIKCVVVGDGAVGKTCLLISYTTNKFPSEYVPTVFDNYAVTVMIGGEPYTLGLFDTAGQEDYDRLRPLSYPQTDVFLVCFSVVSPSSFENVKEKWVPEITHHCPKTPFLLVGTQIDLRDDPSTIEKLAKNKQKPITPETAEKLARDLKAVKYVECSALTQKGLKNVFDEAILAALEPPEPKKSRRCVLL", "experiment": "activated mutant Cdc42 GTP-binding inhibitors, dose response, biochemical, multiplex bead flow cytometry, Bodipy-FL-GTP (AID 1333;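 active = fitted half-maximal concentration within the tested dose range, moderate curve steepness, a statistically real signal drop, and little compound fluorescence or tag-binding interference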)"}, "[2]": {"molecular_target": "Cell division control protein 42 homolog (Homo sapiens) (UniProt P60953)", "experiment": "wildtype Cdc42 GTP-binding inhibitors, dose response, biochemical, multiplex bead flow cytometry, Bodipy-FL-GTP (AID 1334;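 active = fitted half-maximal concentration within the tested range, moderate curve steepness, significant signal drop, and little compound fluorescence or bead-linkage interference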)", "settings": "bead-based flow cytometry, Bodipy-FL-GTP binding to GST-Cdc42; at 100 µM (top of the series) unless noted"}, "[3]": {"molecular_target": "GTPase HRas (Homo sapiens) (UniProt P01112)", "sequence (P01112 whole entry, looked up)": "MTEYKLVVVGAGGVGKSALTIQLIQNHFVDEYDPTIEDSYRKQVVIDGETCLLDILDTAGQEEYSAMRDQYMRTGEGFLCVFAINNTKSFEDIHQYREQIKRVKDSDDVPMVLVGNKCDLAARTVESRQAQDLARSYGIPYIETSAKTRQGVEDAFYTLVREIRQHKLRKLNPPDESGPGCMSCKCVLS", "experiment": "inhibitors of GTP binding to wildtype Ras, dose response, biochemical, multiplex bead flow cytometry (AID 1335;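 active = fitted half-maximal concentration within 10 nM to 100 µM, steepness 0.5 to 2, significant signal drop, low assay interference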)", "settings": "bead-based flow cytometry, Bodipy-GTP binding to GST-Ras; at 100 µM (top of the series) unless noted"}, "[4]": {"test_system": "Ras-related protein Rab-7a (dog), GTP binding", "experiment": "Rab7 GTP binding inhibitors, potency, dose response, biochemical, wildtype, multiplex bead flow cytometry (AID 1336)"}, "[5]": {"molecular_target": "Ras-related C3 botulinum toxin substrate 1 (Homo sapiens) (UniProt P63000)", "experiment": "wildtype Rac1 GTP binding inhibitors, dose response, biochemical, multiplex bead flow cytometry (AID 1340;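 active = dose curve with midpoint inside tested range, moderate steepness, plateau gap beyond fit error, low compound glow and bead-link interference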)", "settings": "GST-Rac1 beads, Bodipy-FL-GTP binding; at 100 µM (top of the series) unless noted"}, "[6]": {"molecular_target": "GTPase HRas (Homo sapiens) (UniProt P01112)", "experiment": "activated Ras mutant GTP binding inhibitors, dose response, biochemical, multiplex bead flow cytometry (AID 1341;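 active = dose-response curve with midpoint inside the tested range, moderate steepness, significant amplitude and little compound fluorescence or bead-attachment interference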;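 also: GST-tagged constitutively activated Ras mutant immobilized on beads and multiplexed with other GTPases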)"}, "[7]": {"experiment": "RPL19A-GFP modulators, yeast TOR pathway, confirmation, cell-based, S. cerevisiae, flow cytometry, cherry picks, mother/daughter gates (AID 2270;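 active = GFP response below 50% of the DMSO control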)", "settings": "S. cerevisiae RPL19A-GFP strain, 3 h, at 10 µM, stronger effect = lower value, 100 = same GFP as DMSO wells"}, "[8]": {"experiment": "LAP4-GFP expression modulators in yeast, confirmation, cell-based, cherry picks, flow cytometry, mother/daughter gates (AID 2271;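 active = GFP response above 150% of the DMSO control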;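 also: ratio of sample to DMSO plate mean so 100% equals DMSO level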)", "settings": "S. cerevisiae LAP4-GFP strain, 3 h, at 10 µM, stronger effect = higher value, 100 means same as DMSO control"}, "[9]": {"experiment": "modulators of MEP2-GFP levels in yeast, confirmation, S. cerevisiae, flow cytometry GFP, cherry picks (AID 2272;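 active = GFP response above 150% of the DMSO control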;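 also: ratio of well signal to plate DMSO mean so 100% equals DMSO level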)", "settings": "S. cerevisiae MEP2-GFP strain, 3 h, at 10 µM, stronger effect = higher value"}, "[10]": {"experiment": "AGP1-GFP expression modulators, hit retest, confirmation, cell-based, flow cytometry, S. cerevisiae, cherry picks (AID 2273;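 active = GFP response above 150% of the DMSO level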;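 also: median GFP channel fluorescence over the whole cell population gate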)", "settings": "S. cerevisiae AGP1-GFP strain, 3 h, at 10 µM"}, "[11]": {"experiment": "modulators of CIT2-GFP expression in yeast, confirmation, S. cerevisiae, GFP fusion, cherry picks, mother/daughter gates (AID 2274;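 active = GFP response above 150% of the DMSO level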)", "settings": "S. cerevisiae CIT2-GFP strain, flow cytometry, 3 h, at 10 µM, stronger effect = higher value"}, "[12]": {"settings": "measured here: daughter cell gate"}, "[13]": {"settings": "measured here: mother cell gate"}}, "note": "For some assays here: Potency and affinity values are given separately. The source made the active and inactive calls. Unless noted, no rule for the calls is given here.", "data": [{"smiles": "NC(=O)COC(=O)c1cccc2c1-c1ccccc1C2=O", "values": [{"measurement": "outcome", "setting": "[1]", "value": "inactive"}, {"measurement": "fluorescence, percent of control (lower = inhibition)", "setting": "[2]", "value": 33.4, "unit": "%"}, {"measurement": "GTP binding, percent of control", "setting": "[3]", "value": 75, "unit": "%"}, {"measurement": "outcome", "setting": "[4]", "value": "inactive"}, {"measurement": "GTP binding signal, raw median fluorescence (lower = inhibition) (MCF (arbitrary fluorescence units))", "setting": "[5]", "value": 176}, {"measurement": "outcome", "setting": "[6]", "value": "inactive"}]}, {"smiles": "Cc1c(CCC(=O)O)c(=O)oc2cc3occ(-c4ccc(F)cc4)c3cc12", "values": [{"measurement": "outcome", "setting": "[1]", "value": "inactive"}, {"measurement": "fluorescence, percent of control (lower = inhibition)", "setting": "[2]", "value": 29.1, "unit": "%"}, {"measurement": "GTP binding, percent of control", "setting": "[3]", "value": 72.6, "unit": "%"}, {"measurement": "outcome", "setting": "[4]", "value": "inactive"}, {"measurement": "GTP binding signal, raw median fluorescence (lower = inhibition) (MCF (arbitrary fluorescence units))", "setting": "[5]", "value": 160}, {"measurement": "outcome", "setting": "[6]", "value": "inactive"}]}, {"smiles": "Cc1nc2nc(SCC(=O)O)nn2c(C)c1Cc1ccccc1Cl", "values": [{"measurement": "outcome", "setting": "[1]", "value": "inactive"}, {"measurement": "fluorescence, percent of control (lower = inhibition)", "setting": "[2]", "value": 29.1, "unit": "%"}, {"measurement": "GTP binding, percent of control", "setting": "[3]", "value": 84, "unit": "%"}, {"measurement": "outcome", "setting": "[4]", "value": "inactive"}, {"measurement": "GTP binding signal, raw median fluorescence (lower = inhibition) (MCF (arbitrary fluorescence units))", "setting": "[5]", "value": 228}, {"measurement": "outcome", "setting": "[6]", "value": "inactive"}]}, {"smiles": "CCOc1nnc(C)c2c(C)n(-c3cccc(OC)c3)nc12", "values": [{"measurement": "outcome", "setting": "[1]", "value": "inactive"}, {"measurement": "fluorescence, percent of control (lower = inhibition)", "setting": "[2]", "value": 55.9, "unit": "%"}, {"measurement": "GTP binding, percent of control", "setting": "[3]", "value": 67.2, "unit": "%"}, {"measurement": "outcome", "setting": "[4]", "value": "inactive"}, {"measurement": "GTP binding signal, raw median fluorescence (lower = inhibition) (MCF (arbitrary fluorescence units))", "setting": "[5]", "value": 194}, {"measurement": "outcome", "setting": "[6]", "value": "inactive"}, {"measurement": "GFP response vs DMSO", "setting": "[7]", "value": "104% (inactive)"}, {"measurement": "GFP response vs DMSO", "setting": "[7]; [12]", "value": 102, "unit": "%"}, {"measurement": "GFP response vs DMSO", "setting": "[7]; [13]", "value": 106, "unit": "%"}, {"measurement": "GFP response relative to DMSO", "setting": "[8]", "value": "98.7% (inactive)"}, {"measurement": "GFP response relative to DMSO", "setting": "[8]; measured here: daughter cell gate response", "value": 98.7, "unit": "%"}, {"measurement": "GFP response relative to DMSO", "setting": "[8]; measured here: mother cell gate response", "value": 100, "unit": "%"}, {"measurement": "GFP response vs DMSO", "setting": "[9]", "value": "102% (inactive)"}, {"measurement": "GFP response, % of DMSO", "setting": "[10]", "value": "99.8% (inactive)"}, {"measurement": "GFP response, % of DMSO", "setting": "[11]", "value": "108% (inactive)"}, {"measurement": "GFP response, % of DMSO", "setting": "[11]; [12]", "value": 105, "unit": "%"}, {"measurement": "GFP response, % of DMSO", "setting": "[11]; [13]", "value": 109, "unit": "%"}]}]}
